# Measurements taken from ChEMBL document CHEMBL3988442, “University of Dundee, Small-Polar-MMV Screening Library” (2021).
# Screen size: about 53,000 compounds; about 900 (1.7%) showed an effect of 50% or more. This is one part of a sample in which strong results are shown more often than they occur.
# Tested on: Mycobacterium tuberculosis
# Assay: Cornell - Phenotypic assay to identify agents that inhibit growth of Mycobacterium tuberculosis
# Assay type: functional
# Design: scale not given: direction of the effect not stated beside the values
# Conditions: 10 mM as filed; unlikely as a test dose
row,SMILES,Percent Effect [%]
1,Cc1cc(C(=O)N2CC[C@@H]3CN(C)S(=O)(=O)[C@@H]3CC2)no1,25.4
2,CCn1nc(C)c2nc(C)nc(NCCc3ccccc3)c21,18.42
3,O=C(O)C(F)(F)F.O=C(O)C(F)(F)F.O=C(O)c1c(-c2cccnc2)ncc2c1CCN(Cc1ccccn1)C2,-51.27
4,Cc1cc(NCc2ccccc2)nc2[nH]nc(N)c12,99.95
5,NS(=O)(=O)c1cccnc1NCc1ccco1,9.166
6,Cc1noc(C)c1CN1C[C@H](C)[C@]2(CCN(Cc3cccnc3)C2=O)C1.O=C(O)C(F)(F)F.O=C(O)C(F)(F)F,-5.753
7,CCc1nc(C2CCCN2C(=O)c2cc(Cl)c[nH]2)no1 (stereo not drawn),23.06
8,c1cc(-c2c[nH]nc2C2CCCCC2)nc(N2CCCCCC2)n1,77.63
9,Br.O=C(CN(C1=NCCCC1)c1ccccc1)c1ccc(OC(F)F)cc1,62.24
10,CCC(C)(C)NC(=O)c1nnn(-c2cccc3c2CCN(C)C3)c1C,-0.0817
11,COc1cccc(NC(=O)C(C)Cn2cc(Cl)cn2)c1 (stereo not drawn),52.64
12,CCNC(=O)N1CCc2ccc(NC(=O)C(C)c3ccsc3)cc21 (stereo not drawn),-7.199
13,COCCOc1ccc(Cl)c(C(=O)N2CCN(CCO)CC2)n1,-16.9
14,Cc1ccc(N2CCCC3(COCCN(c4nccs4)C3)C2)nn1.O=C(O)C(F)(F)F.O=C(O)C(F)(F)F (stereo not drawn),20.96
15,Cc1nn2c(N3CCC(C(N)=O)CC3)cc(-c3ccccc3)nc2c1C,21.25
16,CC(C)c1cc(C(=O)N2CCN(Cc3ccsc3)CC2)n[nH]1,50.59
17,CN(C)C(=O)N1C[C@@H]2CC[C@H](C1)N(C(=O)c1c(Cl)cccc1Cl)C2,3.535
18,COc1ccccc1CNCc1nn(-c2ccccc2)c2c1CCC2,75.02
19,CN1CCN(Cc2cccnc2)C(=O)C12CCN(Cc1ccco1)CC2.O=C(O)C(F)(F)F.O=C(O)C(F)(F)F.O=C(O)C(F)(F)F,15.2
20,COc1cccc2ccc(N3CCC(O)(C(=O)O)CC3)nc12,-24.68
21,Br.O=C(CN(C1=NCCCC1)c1ccccc1)c1ccc2c(c1)OCCO2,22.49

row,SMILES,Percent Effect [%]
1,CC(C)N(Cc1ccc(Cl)c(Cl)c1)C(=O)CCn1cncn1,29.65
2,COCc1nc(CNc2cc(C)nc(N3CCCCC3)n2)no1,-11.46
3,CCN(C(=O)Cc1ccc(NCc2ncc[nH]2)cc1)c1ccccc1,52.94
4,Cc1noc(NC(=O)c2ccc(OC(F)(F)F)cc2)n1,104.6
5,Cc1ncncc1C(=O)N1CCCC(Cc2nccs2)C1 (stereo not drawn),-16.51
6,COc1cccc(C(=O)N2C[C@@H](c3ccccc3)[C@@H]3NCCCC[C@@H]32)c1,4.696
7,Cc1cccnc1CCNCC1(O)CCCN(CC2CCCCC2)C1=O (stereo not drawn),-24.48
8,CCc1cc(N(C)Cc2cc[nH]n2)n2nc(C)c(C)c2n1,4.829
9,CCn1ccc(-c2cc(C(=O)O)n3ncc(Br)c3n2)n1,19.03
10,CCOc1cccc(NC(=O)c2cc(C)on2)n1,7.843
11,CCOc1cncc(N2CCCC2c2nnc3n2CCCCC3)n1 (stereo not drawn),14.34
12,CN(c1ccc(CNc2ccc(Cl)cn2)cc1)S(C)(=O)=O,21.91
13,COc1ccccc1CCNS(=O)(=O)N1CCOCC1,-2.569
14,CN1CCC(NC(=O)Nc2ccc(F)c(-n3cccc3)c2)C1=O (stereo not drawn),84.66
15,O=C(Cn1ccc2ccccc21)N1CCC(Oc2ncccc2Br)CC1,58.45
16,CCc1nnc(CN(C)C(=O)C(CC)n2c(CC)nc3ccccc32)o1 (stereo not drawn),5.212
17,C[C@@H]1CN(c2cccnn2)CC[C@@]1(O)C1CCOCC1,-7.399
18,CS(=O)(=O)N1CC(c2ccnc(Nc3ccccn3)n2)C1,3.174
19,CCC(Nc1nc(C(C)C)nc2c1cnn2C)c1ccncc1 (stereo not drawn),25.2
20,Cc1cn2c(n1)CCC(NC(=O)c1oc(Br)cc1C)C2 (stereo not drawn),-43.16
21,COCCN(C)C(C(=O)O)c1ccc(Cl)c(F)c1 (stereo not drawn),-23.65

row,SMILES,Percent Effect [%]
1,COCC(=O)Nc1ccc(Oc2ccsc2C(=O)O)cc1,86.45
2,CN(C)C(CNC(=O)c1nc(N2CCCC2)ncc1Cl)c1ccco1 (stereo not drawn),22.7
3,COCC(O)CN1CCC(=O)N(CC=C(C)C)Cc2ccccc21 (stereo not drawn),-1.382
4,Cn1ccc2c(-c3cc(N4CCCCC4)ncn3)ccnc21,-7.071
5,CCCc1cncnc1N1CCC(NCc2cc3ccccc3[nH]2)CC1,109.8
6,Cn1cc(-c2cnc(N3CCCC3)nc2)cc1C(=O)O,95.84
7,O=C(c1cc(-c2cccs2)on1)N1CCCCC1Cn1cccn1 (stereo not drawn),6.3
8,COc1cc(NCc2cccnc2)c(-c2nn[nH]n2)cc1OC,-25.93
9,Nc1nnc(SCC(=O)c2cc3c(cc2Cl)NC(=O)C3)s1,9.185
10,COCCn1cc(NC(=O)NC(C)Cc2c(F)cccc2F)cn1 (stereo not drawn),-32.72
11,CCn1nnnc1-c1cccc(NCc2nc(C)ccc2O)c1,4.577
12,O=C(Cn1ncc2c(c1=O)CCCCC2)Nc1cccc2[nH]ccc12,32.47
13,Cc1cnn(C2CCCN(C(=O)CCCc3ccccn3)C2)c1 (stereo not drawn),2.711
14,Nc1ncc(-c2ccc(NC(=O)[C@@H]3CCCCN3)cc2)cn1,-8.73
15,Cc1cc(C2CCCCN2C(=O)c2cccn2C)nc2nccn12 (stereo not drawn),14.54
16,Cc1n[nH]c(C)c1NC(=O)C1CCCN(C(=O)NCC(C)C)C1 (stereo not drawn),-0.6091
17,c1ccc(C(NCc2nnc(-c3ccco3)o2)C2CCC2)cc1 (stereo not drawn),14.05
18,CC(=O)NCCCC(=O)N1CCC(Sc2cccc(C)c2)CC1,15.76
19,CCOc1cc([C@@H]2N[C@H](c3nccs3)Cc3ccsc32)ccc1OC,39.28
20,CC(C)=CCN1C[C@@H]2CN(C(=O)c3cnccc3C)C[C@]2(C(=O)O)C1,13.3
21,CCC(=O)N1CCCCC[C@@H]2[C@@H]1[C@H](c1cccc(F)c1)CN2C,-24.01
